Reference: PubChem BioAssay (NCATS)
The source made the active and inactive calls. The call rests on the fitted dose curve; in most records, active means well fitted curve in the direction sought with a large enough effect; inactive means no such curve, though single readings can be large or run the other way.

The molecules below were run against Alpha-galactosidase A (Homo sapiens) (UniProt P06280) (assay: Counterscreen for Glucocerebrosidase Inhibitors: qHTS Assay for Human alpha-Galactosidase at pH 4.5 (AID 992)). Details: purified enzyme, fluorogenic substrate; series mostly up to 76.9 µM.
Chain of Alpha-galactosidase A (Homo sapiens) (P06280 whole entry, looked up): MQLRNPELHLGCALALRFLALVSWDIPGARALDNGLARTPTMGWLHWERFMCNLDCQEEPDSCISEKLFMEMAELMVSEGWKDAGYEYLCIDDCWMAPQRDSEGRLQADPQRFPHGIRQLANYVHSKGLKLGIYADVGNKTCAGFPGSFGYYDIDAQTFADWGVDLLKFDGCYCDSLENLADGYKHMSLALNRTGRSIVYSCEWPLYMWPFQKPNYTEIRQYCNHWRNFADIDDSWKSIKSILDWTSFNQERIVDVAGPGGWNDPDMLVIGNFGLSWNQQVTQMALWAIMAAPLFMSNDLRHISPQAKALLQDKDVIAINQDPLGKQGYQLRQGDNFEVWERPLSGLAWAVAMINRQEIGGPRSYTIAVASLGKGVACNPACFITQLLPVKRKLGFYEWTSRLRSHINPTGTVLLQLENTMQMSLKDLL
Description: NIH Chemical Genomics Center [NCGC]
NIH Molecular Libraries Screening Centers Network [MLSCN]
PI Name: Zheng, Wei [NIH]
Alpha-galactosidase is a homodimeric glycoprotein that hydrolyzes the terminal alpha-galactosyl moieties from glycolipids and glycoproteins. Deficiency of this enzyme results in Fabry Disease with progressive accumulation of globotriaosylceramide and other glycosphingolipids in vascular endothelial cells that causes renal failure, myocardial infarction and stroke, and premature death in patients. It has reported that the improper folding and trafficking of alpha-galactosidase resulted from the genetic mutations may account for a significant numbers of Fabry patients. […] We optimized this alpha-galactosidase assay in 1536-well plate format for identifying the novel small molecule inhibitors with the structures other than the sugar analogs in order to develop the new pharmacological chaperones.
NCGC Assay Protocol Summary:
This is a fluorogenic enzyme assay with 4-Methylumbelliferyl alpha-D-galactopyranoside as the substrate and human […] as the enzyme preparation. Upon the hydrolysis of this fluorogenic substrate, the resulting product, […]. 4-Methyllumbelliferone, can be excited at 365 nm and emits at 440 nm which can be detected by a standard fluorescence plate reader. Data were normalized to the controls for basal activity (without enzyme) and 100% activity (with enzyme). In the AC50 values were determined from concentration-response data modeled with the standard Hill equation.
Assay buffer: 50 mM citric acid, 0.005% Tween-20, pH 4.5. (pH 4.5 is an optimal condition for this enzyme assay)
1536-well assay protocol for the human alpha-galactosidase:
(1) Add 2 ul/well of enzyme (2 nM final)
(2) Add 23 nL compounds in DMSO solution. The final titration was 0.7 nM to 77 uM.
(3) Add 1 ul of substrate (80 uM final)
(4) Incubate at room temperature for 20 min.
(5) Add 2 ul stop solution (1M NaOH and 1M Glycine mixture, pH 10)
(6) Detect the assay plate in a ViewLux plate reader (PerkinElmer) with Ex=365 nm and Em=440nm.
Keywords: Alpha-galactosidase, Fabry Disease, pharmacological chaperone, chaperone therapy, high throughput screening, alpha-galactosidase inhibitor, MLSMR, MLSCN, NIH Roadmap, qHTS and NCGC
With `NCCNS(=O)(=O)c1cccc2cnccc12` the outcome was “inactive”.
`COc1ccccc1NC(=O)Nc1nc(-c2cccnc2)nc2ccccc12` was tested, and the outcome was “inactive”.
In the case of `NC[C@](O)(CS(=O)(=O)O)c1ccc(Cl)cc1`, the outcome is reported as “inactive”.
In the case of `C[C@@H]1C[C@@H]2[C@H]3CCC4=CC(=O)C=C[C@]4(C)[C@]3(F)[C@@H](O)C[C@@]2(C)[C@@]1(O)C(=O)CO`, the outcome is reported as “inactive”.
In the case of `CC(N)=NCCC[C@H](N)C(=O)O`, the outcome is reported as “inactive”.
`N#CC(=C(/N)Sc1ccccc1N)/C(C#N)=C(/N)Sc1ccccc1N` was tested, and the outcome was “inactive”.
With `N[C@H](CCC(=O)N[C@H](CSN=O)C(=O)NCC(=O)O)C(=O)O` the outcome was “inactive”.
In the case of `CO[C@]1(C2=NCCN2)COc2ccccc2O1`, the outcome is reported as “inactive”.
For `COCCOC(=O)C1=C(C)NC(C)=C(C(=O)OC(C)C)[C@@H]1c1cccc([N+](=O)[O-])c1`, the outcome was “inactive”.
In the case of `CC(C)NC[C@@H](O)COc1ccc(CCOCC2CC2)cc1`, the outcome is reported as “inactive”.
In the case of `O=C(Nc1cc(C(=O)Nc2ccc(S(=O)(=O)O)cc2S(=O)(=O)O)cc(C(=O)Nc2ccc(S(=O)(=O)O)cc2S(=O)(=O)O)c1)Nc1cc(C(=O)Nc2ccc(S(=O)(=O)O)cc2S(=O)(=O)O)cc(C(=O)Nc2ccc(S(=O)(=O)O)cc2S(=O)(=O)O)c1`, the outcome is reported as “inactive”.
For `CC[C@H](C)C(=O)O[C@H]1CCC=C2C=C[C@H](C)[C@H](CC[C@@H]3C[C@H](O)CC(=O)O3)[C@H]21`, the outcome was “inactive”.
For `O=C1CC[C@H](N2C(=O)c3ccccc3C2=O)C(=O)N1`, the outcome was “inactive”.
For `C1CCC(N=C(NC23CC4CC(CC(C4)C2)C3)N2CCOCC2)CC1`, the outcome was “inactive”.
With `CN(C)C/C=C(\c1ccc(Br)cc1)c1cccnc1` the outcome was “inactive”.
In the case of `COc1cc2c(cc1C(F)(F)F)N(C(=O)Nc1cc(F)cc(-c3cccnc3)c1)CC2`, the outcome is reported as “inactive”.
With `CC[C@H](C)N(C)C(=O)c1cc2ccccc2c(-c2ccccc2Cl)n1` the outcome was “inactive”.
In the case of `CCOC(=O)[C@@]12C[C@@H]1/C(=N/O)c1ccccc1O2`, the outcome is reported as “inactive”.
`CCCCCCCCCCCCC/C=C\[C@@H](O)[C@@H](N)CO` was tested, and the outcome was “inactive”.
For `COC(=O)c1c(-c2cc(OC)c(OC)c(OC)c2)c2ccnc(OCc3ncccn3)c2c(=O)n1Cc1ccnc(C)c1`, the outcome was “inactive”.
In the case of `O=C(NC[C@H]1CCCCN1)c1cc(OCC(F)(F)F)ccc1OCC(F)(F)F`, the outcome is reported as “inactive”.
With `Fc1cccc(/C=N\N=C/c2cccc(F)c2)c1` the outcome was “inactive”.
In the case of `O=C1N=C(O)CN1/N=C\c1ccc(-c2ccc([N+](=O)[O-])cc2)o1`, the outcome is reported as “inactive”.
In the case of `Fc1ccc(C(c2ccc(F)cc2)N2CCN(C/C=C\c3ccccc3)CC2)cc1`, the outcome is reported as “inactive”.
In the case of `N[C@@H]1CCN(O)C1=O`, the outcome is reported as “inactive”.
For `CN1CCN2c3ccccc3Cc3ccccc3[C@@H]2C1`, the outcome was “inactive”.
`COc1cc2nc(N3CCN(C(=O)[C@H]4CCCO4)CC3)nc(N)c2cc1OC` was tested, and the outcome was “inactive”.
`O=C(O)[C@H]1CCCNC1` was tested, and the outcome was “inactive”.
For `CC(=O)N[C@@H](C(=O)O)C(C)(C)SN=O`, the outcome was “inactive”.
In the case of `CCn1ccnc1C[C@@H]1COc2ccccc2O1`, the outcome is reported as “inactive”.
In the case of `COc1cccc(OC)c1OCCNC[C@@H]1COc2ccccc2O1`, the outcome is reported as “inactive”.
`N[C@H](C(=O)O)[C@@H]1C[C@@H]1C(=O)O` was tested, and the outcome was “inactive”.
`C[C@@H](/C=C\c1cccc(Oc2ccc(F)cc2)c1)N(O)C(N)=O` was tested, and the outcome was “inactive”.
For `C[C@]12CC3CC(N)(C1)C[C@@](C)(C3)C2`, the outcome was “inactive”.
With `N[C@@H](CO)C(=O)O` the outcome was “inactive”.
`CC[N+](CC)(CC)CC` was tested, and the outcome was “inactive”.
`CCCCOc1cc(C[C@@H]2CNC(=O)N2)ccc1OC` was tested, and the outcome was “inactive”.
With `CC(C)NC[C@H](O)c1ccc(NS(C)(=O)=O)cc1` the outcome was “inactive”.
For `CCN(Cc1ccncc1)C(=O)[C@@H](CO)c1ccccc1`, the outcome was “inactive”.
For `CN(C)CCCCSC(=N)N`, the outcome was “inactive”.
